# The supplement of paper PMC4022240
# ± gives the standard deviation.
# T1: HaloTag-ATRX ADD domain (163-292)
# T1 chain: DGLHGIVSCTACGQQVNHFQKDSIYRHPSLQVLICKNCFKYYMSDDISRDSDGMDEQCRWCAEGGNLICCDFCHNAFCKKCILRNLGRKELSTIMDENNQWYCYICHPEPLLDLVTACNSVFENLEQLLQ
# What was measured:
# Experiment in all cases: peptide microarray binding signal (635 nm), min-max normalized on array (fraction of array maximum); higher = stronger binding
# [1] = molecular target: T1, HaloTag-ATRX ADD domain (163-292)
# In short: (§1)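 Arrays carried histone 13-mer peptide–cellulose conjugates printed in triplicate on nitrocellulose alongside a Cy3 tracer. After overnight blocking at 4°C, they were incubated for 1 h at 4°C with biotin-labelled HaloTag reader fusions (10 nM to 1 μM) plus streptavidin-Alexa Fluor 647, or with rabbit histone antibodies (1:10,000 to 1:2,000) plus anti-rabbit Alexa 647. Scanning on an Axon GenePix 4000B used 635 nm for signal and 532 nm for misprints. The binding signal reported is each triplicate's mean spot intensity after per-library min-max scaling.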
# [2] = molecular target: HaloTag-ING2 PHD (mouse Ing2 200-280)
# In short: as §1
# [3] = molecular target: anti-H3K4me3 antibody ab8580
# In short: as §1
# [4] = molecular target: anti-H3K9me3 antibody ab8898
# In short: as §1
# [5] = peptide region: H3 50-62, peptide modifications: H3S57ph, binder concentration: 1:2,000 dilution
# [6] = peptide region: H3 50-62, peptide modifications: H3S57ph, binder concentration: 1:10,000 dilution
# [7] = peptide region: H3 50-62, peptide modifications: H3K56me2 H3T58ph, binder concentration: 1:2,000 dilution
# [8] = peptide region: H3 50-62, peptide modifications: H3K56me2 H3T58ph, binder concentration: 1:10,000 dilution
# [9] = peptide region: H3 50-62, peptide modifications: H3K56ac H3S57ph, binder concentration: 1:2,000 dilution
# [10] = peptide region: H3 50-62, peptide modifications: H3K56ac H3S57ph, binder concentration: 1:10,000 dilution
# [11] = peptide region: H3 50-62, peptide modifications: H3K56me3 H3S57ph, binder concentration: 1:2,000 dilution
# [12] = peptide region: H3 50-62, peptide modifications: H3K56me3 H3S57ph, binder concentration: 1:10,000 dilution
# [13] = peptide region: H3 50-62, peptide modifications: H3K56me2 H3S57ph, binder concentration: 1:2,000 dilution
# [14] = peptide region: H3 50-62, peptide modifications: H3K56me2 H3S57ph, binder concentration: 1:10,000 dilution
# [15] = peptide region: H3 73-85, peptide modifications: H3K79me1, binder concentration: 1:2,000 dilution
# [16] = peptide region: H3 73-85, peptide modifications: H3K79me1, binder concentration: 1:10,000 dilution
# [17] = peptide region: H3 73-85, peptide modifications: H3K79ac, binder concentration: 1:2,000 dilution
# [18] = peptide region: H3 73-85, peptide modifications: H3K79ac, binder concentration: 1:10,000 dilution
# [19] = peptide region: H3 73-85, binder concentration: 1:2,000 dilution
# [20] = peptide region: H3 73-85, binder concentration: 1:10,000 dilution
# [21] = peptide region: H3 73-85, peptide modifications: H3K79me2, binder concentration: 1:2,000 dilution
# [22] = peptide region: H3 73-85, peptide modifications: H3K79me2, binder concentration: 1:10,000 dilution
# [23] = peptide region: H3 50-62, peptide modifications: H3K56me2, binder concentration: 1:2,000 dilution
# [24] = peptide region: H3 50-62, peptide modifications: H3K56me2, binder concentration: 1:10,000 dilution
binder,measurement,setting,value
EIRRYQKSTELLI [H3 50-62 E I R R Y Q K Sph T E L L I],peptide microarray binding signal,"[1]; peptide region: H3 50-62, peptide modifications: H3S57ph, binder concentration: 50 nM",0.000878 ± 5.7e-05
same,peptide microarray binding signal,"[1]; peptide region: H3 50-62, peptide modifications: H3S57ph, binder concentration: 500 nM",0.00167 ± 0.00017
same,peptide microarray binding signal,"[2]; peptide region: H3 50-62, peptide modifications: H3S57ph, binder concentration: 10 nM",0.00179 ± 2.8e-05
same,peptide microarray binding signal,"[2]; peptide region: H3 50-62, peptide modifications: H3S57ph, binder concentration: 100 nM",0.00085 ± 3.4e-05
same,peptide microarray binding signal,[3]; [5],0.000132 ± 5.8e-06
same,peptide microarray binding signal,[3]; [6],0.000228 ± 4.4e-06
same,peptide microarray binding signal,[4]; [5],0.000755 ± 0.00012
same,peptide microarray binding signal,[4]; [6],0.000461 ± 8.7e-06
EIRRYQKSTELLI [H3 50-62 E I R R Y Q Kme2 S Tph E L L I],peptide microarray binding signal,"[1]; peptide region: H3 50-62, peptide modifications: H3K56me2 H3T58ph, binder concentration: 50 nM",0.00116 ± 2.9e-05
same,peptide microarray binding signal,"[1]; peptide region: H3 50-62, peptide modifications: H3K56me2 H3T58ph, binder concentration: 500 nM",0.00181 ± 4.2e-05
same,peptide microarray binding signal,"[2]; peptide region: H3 50-62, peptide modifications: H3K56me2 H3T58ph, binder concentration: 10 nM",0.00286 ± 0.00011
same,peptide microarray binding signal,"[2]; peptide region: H3 50-62, peptide modifications: H3K56me2 H3T58ph, binder concentration: 100 nM",0.000992 ± 1.1e-05
same,peptide microarray binding signal,[3]; [7],0.000415 ± 1.5e-05
same,peptide microarray binding signal,[3]; [8],0.000456 ± 4.9e-06
same,peptide microarray binding signal,[4]; [7],0.00199 ± 0.00011
same,peptide microarray binding signal,[4]; [8],0.000923 ± 1.9e-05
EIRRYQKSTELLI [H3 50-62 E I R R Y Q Kac Sph T E L L I],peptide microarray binding signal,"[1]; peptide region: H3 50-62, peptide modifications: H3K56ac H3S57ph, binder concentration: 50 nM",0.00069 ± 9.4e-06
same,peptide microarray binding signal,"[1]; peptide region: H3 50-62, peptide modifications: H3K56ac H3S57ph, binder concentration: 500 nM",0.00119 ± 4e-05
same,peptide microarray binding signal,"[2]; peptide region: H3 50-62, peptide modifications: H3K56ac H3S57ph, binder concentration: 10 nM",0.00197 ± 4.2e-05
same,peptide microarray binding signal,"[2]; peptide region: H3 50-62, peptide modifications: H3K56ac H3S57ph, binder concentration: 100 nM",0.000567 ± 6.4e-06
same,peptide microarray binding signal,[3]; [9],5.66e-05
same,peptide microarray binding signal,[3]; [10],0.000399 ± 2.6e-05
same,peptide microarray binding signal,[4]; [9],0.000861 ± 5.4e-05
same,peptide microarray binding signal,[4]; [10],0.000577 ± 6.2e-06
EIRRYQKSTELLI [H3 50-62 E I R R Y Q Kme3 Sph T E L L I],peptide microarray binding signal,"[1]; peptide region: H3 50-62, peptide modifications: H3K56me3 H3S57ph, binder concentration: 50 nM",0.00122 ± 2.2e-05
same,peptide microarray binding signal,"[1]; peptide region: H3 50-62, peptide modifications: H3K56me3 H3S57ph, binder concentration: 500 nM",0.00224 ± 0.0003
same,peptide microarray binding signal,"[2]; peptide region: H3 50-62, peptide modifications: H3K56me3 H3S57ph, binder concentration: 10 nM",0.00251 ± 0.0001
same,peptide microarray binding signal,"[2]; peptide region: H3 50-62, peptide modifications: H3K56me3 H3S57ph, binder concentration: 100 nM",0.00142 ± 0.00012
same,peptide microarray binding signal,[3]; [11],0.00238 ± 0.00081
same,peptide microarray binding signal,[3]; [12],0.00177 ± 5e-05
same,peptide microarray binding signal,[4]; [11],0.0141 ± 0.011
same,peptide microarray binding signal,[4]; [12],0.0094 ± 0.0038
EIRRYQKSTELLI [H3 50-62 E I R R Y Q Kme2 Sph T E L L I],peptide microarray binding signal,"[1]; peptide region: H3 50-62, peptide modifications: H3K56me2 H3S57ph, binder concentration: 50 nM",0.00113 ± 1.5e-05
same,peptide microarray binding signal,"[1]; peptide region: H3 50-62, peptide modifications: H3K56me2 H3S57ph, binder concentration: 500 nM",0.00124 ± 2.3e-05
same,peptide microarray binding signal,"[2]; peptide region: H3 50-62, peptide modifications: H3K56me2 H3S57ph, binder concentration: 10 nM",0.00269 ± 0.00012
same,peptide microarray binding signal,"[2]; peptide region: H3 50-62, peptide modifications: H3K56me2 H3S57ph, binder concentration: 100 nM",0.00128 ± 1.3e-05
same,peptide microarray binding signal,[3]; [13],0.000378 ± 3.9e-06
same,peptide microarray binding signal,[3]; [14],0.000342 ± 3.8e-06
same,peptide microarray binding signal,[4]; [13],0.000725 ± 3.3e-05
same,peptide microarray binding signal,[4]; [14],0.000634 ± 1.2e-05
EIAQDFKTDLRFQ [H3 73-85 E I A Q D F Kme T D L R F Q],peptide microarray binding signal,"[1]; peptide region: H3 73-85, peptide modifications: H3K79me1, binder concentration: 50 nM",0.00649 ± 0.00015
same,peptide microarray binding signal,"[1]; peptide region: H3 73-85, peptide modifications: H3K79me1, binder concentration: 500 nM",0.02 ± 0.0022
same,peptide microarray binding signal,"[2]; peptide region: H3 73-85, peptide modifications: H3K79me1, binder concentration: 10 nM",0.0116 ± 0.0014
same,peptide microarray binding signal,"[2]; peptide region: H3 73-85, peptide modifications: H3K79me1, binder concentration: 100 nM",0.00475 ± 0.00052
same,peptide microarray binding signal,[3]; [15],0.00198 ± 0.00026
same,peptide microarray binding signal,[3]; [16],0.00234 ± 9.2e-05
same,peptide microarray binding signal,[4]; [15],0.0079 ± 0.00033
same,peptide microarray binding signal,[4]; [16],0.00357 ± 0.00023
EIAQDFKTDLRFQ [H3 73-85 E I A Q D F Kac T D L R F Q],peptide microarray binding signal,"[1]; peptide region: H3 73-85, peptide modifications: H3K79ac, binder concentration: 50 nM",0.003981 ± 1.6e-05
same,peptide microarray binding signal,"[1]; peptide region: H3 73-85, peptide modifications: H3K79ac, binder concentration: 500 nM",0.0121 ± 0.0025
same,peptide microarray binding signal,"[2]; peptide region: H3 73-85, peptide modifications: H3K79ac, binder concentration: 10 nM",0.00537 ± 0.00042
same,peptide microarray binding signal,"[2]; peptide region: H3 73-85, peptide modifications: H3K79ac, binder concentration: 100 nM",0.00298 ± 0.00043
same,peptide microarray binding signal,[3]; [17],0.00166 ± 0.00016
same,peptide microarray binding signal,[3]; [18],0.00428 ± 0.00088
same,peptide microarray binding signal,[4]; [17],0.0114 ± 0.0038
same,peptide microarray binding signal,[4]; [18],0.0106 ± 0.0027
EIAQDFKTDLRFQ [H3 73-85 E I A Q D F K T D L R F Q],peptide microarray binding signal,"[1]; peptide region: H3 73-85, binder concentration: 50 nM",0.0048 ± 0.00013
same,peptide microarray binding signal,"[1]; peptide region: H3 73-85, binder concentration: 500 nM",0.0155 ± 0.00056
same,peptide microarray binding signal,"[2]; peptide region: H3 73-85, binder concentration: 10 nM",0.008 ± 0.00096
same,peptide microarray binding signal,"[2]; peptide region: H3 73-85, binder concentration: 100 nM",0.00248 ± 6.3e-05
same,peptide microarray binding signal,[3]; [19],0.000264 ± 5.6e-06
same,peptide microarray binding signal,[3]; [20],0.00228 ± 0.0003
same,peptide microarray binding signal,[4]; [19],0.00308 ± 0.00021
same,peptide microarray binding signal,[4]; [20],0.00236 ± 6.4e-05
EIAQDFKTDLRFQ [H3 73-85 E I A Q D F Kme2 T D L R F Q],peptide microarray binding signal,"[1]; peptide region: H3 73-85, peptide modifications: H3K79me2, binder concentration: 50 nM",0.002539 ± 2.2e-05
same,peptide microarray binding signal,"[1]; peptide region: H3 73-85, peptide modifications: H3K79me2, binder concentration: 500 nM",0.00633 ± 0.00033
same,peptide microarray binding signal,"[2]; peptide region: H3 73-85, peptide modifications: H3K79me2, binder concentration: 10 nM",0.00281 ± 3.1e-05
same,peptide microarray binding signal,"[2]; peptide region: H3 73-85, peptide modifications: H3K79me2, binder concentration: 100 nM",0.00376 ± 0.00014
same,peptide microarray binding signal,[3]; [21],0.00106 ± 6.2e-05
same,peptide microarray binding signal,[3]; [22],0.00097 ± 2e-05
same,peptide microarray binding signal,[4]; [21],0.0117 ± 0.004
same,peptide microarray binding signal,[4]; [22],0.00709 ± 0.00024
EIRRYQKSTELLI [H3 50-62 E I R R Y Q Kme2 S T E L L I],peptide microarray binding signal,"[1]; peptide region: H3 50-62, peptide modifications: H3K56me2, binder concentration: 50 nM",0.01 ± 0.00043
same,peptide microarray binding signal,"[1]; peptide region: H3 50-62, peptide modifications: H3K56me2, binder concentration: 500 nM",0.0165 ± 0.0014
same,peptide microarray binding signal,"[2]; peptide region: H3 50-62, peptide modifications: H3K56me2, binder concentration: 10 nM",0.0135 ± 0.0033
same,peptide microarray binding signal,"[2]; peptide region: H3 50-62, peptide modifications: H3K56me2, binder concentration: 100 nM",0.00624 ± 0.00068
same,peptide microarray binding signal,[3]; [23],0.000868 ± 0.00013
same,peptide microarray binding signal,[3]; [24],0.00171 ± 8.6e-05
same,peptide microarray binding signal,[4]; [23],0.00953 ± 0.00056
same,peptide microarray binding signal,[4]; [24],0.00323 ± 0.0002
